Only a selection was taken, and hits are over-represented in it overall.
Pf Dd2 inh – inhibitors of Plasmodium falciparum Dd2 growth. P. falciparum Dd2 growth, SYBR Green, 72 h. Potency, µM (highest dose often 28.9 µM), hits mostly inhibitors. 120,000 compounds, 4.3% hits. AID 1347417; active means well fitted inhibition curve with a large enough effect; further: nearly all actives have a fitted effect of over 65% in size
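Infected erythrocytes (Dd2, 0.3% parasitemia, 2.5% hematocrit final) are added to compound in RPMI-1640/Albumax II medium, grown 72 h at 37C in low oxygen, then lysed with saponin/Triton-X containing SYBR Green and read by fluorescence.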
Large screens that a line does not name were inactive.

CCC1=Nc2cc(C(=O)NC(C)c3ccccc3)ccc2Sc2ccc(Cl)cc21 (stereo not drawn)	Pf Dd2 inh 8.91µM
COCCn1nc2n(c1=O)CCN(C(=O)c1ncccc1C)CC2	none
C=CCNC(=O)N[C@H]1[C@H](O)[C@@H](N2CCCC2)[C@@H]2OC[C@H]1O2	none
COC[C@@]12CC[C@@H](N3CCOCC3)C[C@H]1CCN(c1nccc(NC(C)C)n1)C2	none
COc1cccc(-c2ccccc2NC(=O)C2CCN(C/C(C)=C/c3ccccc3)CC2)c1	Pf Dd2 inh 8.9µM
CN1CCCN(S(=O)(=O)c2ccccc2F)c2ccccc21	none
O[C@H]1[C@H](NCC2CCCC2)[C@@H](c2ccccc2)C[C@H]1O	Pf Dd2 inh 1.78µM
CCOC(=O)CN1CCN(C(=O)CCc2cc3ccc(C)cc3[nH]c2=O)CC1	none
Cn1ccnc1C(=O)N1CCCN(C(=O)C2CC2)c2ccccc21	none
COc1cccc(C(=O)N2CCC[C@H]2c2nc(-c3ccc(C)cc3)no2)c1	none
CN(C)Cc1cn2c(=O)n(C)cc(-c3ccc(O)c(F)c3)c2n1	none
CCN(CC)S(=O)(=O)c1cccc(C(=O)Nc2ccccc2C(=O)Nc2ccc(Cl)cc2)c1	Pf Dd2 inh 10µM
c1cc(-c2n[nH]c(C3CCCCN3)n2)ccn1 (stereo not drawn)	none
COc1cccc(C(=O)Nc2cc3c(cc2C(=O)c2ccc(C)cc2)OCCO3)c1	none
COCC1CN(S(=O)(=O)c2ccc(C#N)cc2)CC12CCNCC2 (stereo not drawn)	none
COc1ccc(CNC(=O)C(=O)Nc2cccc(C)c2C)cc1	none
CN1C(=O)C(CC(=O)N2CCCCC2)=C2CCCCC21 (stereo not drawn)	none
CCN(CC)CCCNC(=O)c1nn(-c2ccc(OC)c(Cl)c2)c(=O)c2c1c1ccccc1n2C	Pf Dd2 inh 1µM
CCc1noc(-c2cn(C3CCN(C(=O)c4sccc4C)C3)nn2)n1 (stereo not drawn)	none
O=C(C1CCCCCC1)N1CCC(n2cc(C3CCCCC3)nn2)CC1	none
O=C1Cc2c(-c3cccc(C(F)(F)F)c3)n[nH]c2CN1Cc1ccccc1	none
CS(=O)(=O)N1CCC2(CC1)NCCc1c2[nH]c2ccccc12	none
COCC(=O)NC[C@H]1CCN(Cc2ccc3c(c2)CCO3)C[C@H]1N(C)C	none
CN(C)C(=O)N1CCN(c2cc(Cl)ncn2)C(=O)C1	none
COc1ccc(C(=O)N2CCC(C(=O)Nc3ccc(OC)cc3OC)CC2)cc1	none
CCCCN1C(=O)c2[nH]nc(-c3ccccc3O)c2C1c1cc(Br)c(O)c(OC)c1 (stereo not drawn)	none
CC(=O)NC1CCCN(Cc2cccc(OCCN3CCOCC3)c2)C1 (stereo not drawn)	none
Clc1cc(Cl)cc(NC2CNC2)c1	Pf Dd2 inh 22µM
Cn1nc(C2CCN(C(=O)c3cc(F)ccc3F)CC2)c2c1CCOC2	none
c1csc(CN2Cc3[nH]cnc3C[C@H]2c2nc(-c3ccncc3)no2)c1	none
COc1ccc(C2Cn3nnc(-c4nc(-c5cccnc5)no4)c3CO2)cc1 (stereo not drawn)	none
C[C@]1(O)CCN(C(=O)Cc2nc(-c3ccncc3)n[nH]2)C[C@@H]1O	none
COc1ccc2cnn(CC(=O)NC3CCCc4c3[nH]c3ccccc43)c(=O)c2c1OC (stereo not drawn)	none
O=C1CO[C@H]2CCN(Cc3ccc4[nH]ccc4c3)CC[C@@H]2N1Cc1ccc(O)cc1	none
CCCc1ccc(S(=O)(=O)N2CCC(c3nnc(-c4cccc(C)c4)o3)CC2)cc1	Pf Dd2 inh 11µM
CNC(=O)[C@@H]1CN(C(=O)c2ccoc2C)C[C@H]1c1nc(C)no1	none
Cc1nnc(CN(C)Cc2ccccc2OCC(O)CN2CCSCC2)o1 (stereo not drawn)	none
CC(C)CC(=O)N1CCC(Oc2nccnc2N(C)C)C1 (stereo not drawn)	none
CS(=O)(=O)N1CCC(OC2CCN(C(=O)Nc3ccccc3C(F)(F)F)CC2)CC1	none
O=C(NCc1csc2ccc(Cl)cc12)C1CC2(CCNCC2)CN1 (stereo not drawn)	none
CCC(O)c1cc2c(cc1NC(=O)c1cccc(Br)c1)OCCO2 (stereo not drawn)	Pf Dd2 inh 11µM
CCN(C)c1ccnc(N2CC[C@@H]3C[C@H](N4CCOCC4)CC[C@@]3(COC)C2)n1	Pf Dd2 inh 8.9µM
CC(=O)c1ccc(NC(=O)NC[C@H]2C[C@@H]3CCN2C[C@@H]3c2cc(-c3cccs3)nc(C)n2)cc1	none
Cc1nc(C2CC(N)C2)cc(N2CCC(CN3CCCC3=O)CC2)n1 (stereo not drawn)	none
CCC(CC)NCc1cccnc1Oc1ccccc1	Pf Dd2 inh 13µM
O=C1Nc2ccc(-c3ccccc3)cc2C(=O)N2CCN(C(=O)c3cccs3)C[C@H]12	none
COc1ccccc1-c1nnc(C2CCN(S(=O)(=O)c3ccc(F)c(C)c3)CC2)o1	none
Cc1ccc(-c2csc(-c3c(N)c(C(=O)c4ccc5c(c4)OCO5)n4ccccc34)n2)cc1C	none
COCC(=O)N1CCC(N2C(=O)C3(CCCCC3)C2c2ccccc2)CC1 (stereo not drawn)	none
Cn1c(SCC(=O)Nc2nc3ccccc3s2)ncc(C(=O)Nc2ccccc2)c1=O	none
Cc1noc(C)c1S(=O)(=O)N1CCCC(Cc2nncn2C)C1 (stereo not drawn)	none
CCC(=O)NCC1Cn2cccc2C(=O)N1Cc1ccccc1 (stereo not drawn)	none
CCN(CC)C(=O)C(NC(=O)c1ccc(C)cc1)C1CCN(C(=O)c2cccc(OC)c2)CC1 (stereo not drawn)	Pf Dd2 inh 4.5µM
COc1cccc(C(=O)NC[C@@H]2CC[C@H]3C[C@@H]2C3(C)C)c1	Pf Dd2 inh 11µM
Cc1ccc(C2Cn3nnc(C(=O)N4CCC(C(=O)Nc5ccc(F)cc5)CC4)c3CO2)cc1 (stereo not drawn)	none
O=C(c1ccc(F)c(F)c1)N1CCC(n2cc(-c3nc(-c4ccccc4)no3)nn2)CC1	none
COc1ccc(-c2cc([C@H]3CN4CC[C@H]3C[C@@H]4CNS(=O)(=O)c3ccc(NC(C)=O)cc3)n(C)n2)cc1	none
COCCc1noc(C2Cc3ccccc3N2C(=O)Nc2cc(C)cc(C)c2)n1 (stereo not drawn)	none
CCN(CC)S(=O)(=O)c1ccc(NC(=O)Cn2ncc3c([nH]c4ccccc43)c2=O)cc1	none
CCCc1ccc2oc(C(=O)NCCc3nncn3CC)c(C)c2c1	none
COC(=O)c1c(-c2ccc(Cl)cc2)noc1N1CCN(c2ccccc2F)CC1	none
CCOc1ccc(C2c3c(-c4ccccc4O)n[nH]c3C(=O)N2Cc2cccnc2)cc1OC (stereo not drawn)	none
O=C(CSc1ncc(CO)n1Cc1ccccc1)Nc1nc2ccccc2s1	none
COCc1ncc(C)n1CCNC(=O)c1n[nH]c(=O)c2ccccc12	none
Cc1cnc(=O)[nH]c1SCC(=O)Nc1nc2ccccc2s1	none
O=C(CC(F)(F)F)N1CCC(N2C(=O)C3(CCCC3)C2c2ccccc2)CC1 (stereo not drawn)	Pf Dd2 inh 6.3µM
O=C(c1cccc(Cl)c1)N1CCN(C2CCN(CCc3ccccc3)C2=O)CC1 (stereo not drawn)	none
COc1ccc(NCc2cccn2-c2nnc(N3CCC(C)CC3)s2)c(OC)c1	Pf Dd2 inh 11.2µM
Cc1ccc(CSC2=Nc3ccccc3C3=NC(CC(=O)NCc4cccs4)C(=O)N23)c(C)c1 (stereo not drawn)	none
FC(F)(F)c1cccc(Nc2ncc(-c3cccnc3)c3c2OCC3)c1	Pf Dd2 inh 8.9µM
COc1ccc(-c2cc([C@H]3CN4CC[C@H]3C[C@@H]4CNC(=O)c3ccco3)n(C)n2)cc1OC	none
COc1ccc(S(=O)(=O)NCC2CCCN(Cc3ccc(-c4ccco4)cc3)C2)cc1 (stereo not drawn)	none
COc1cccc(CN2CCC(Oc3ccc(C(=O)NC4CCCC4)cc3Cl)CC2)c1	Pf Dd2 inh 11µM
CC(C)N1C(=O)C2(CCCC2)C1C(=O)NCc1ccc(N2CCOCC2)cc1 (stereo not drawn)	none
COCCOc1ccc2c(n1)CCN(C(=O)Nc1ccc(C)c(C)c1)C2	none

Assay outcomes as filed in PubChem.
